PubChem BioAssay (NCATS)
Records with an inconclusive call do not appear. Calls of active or inactive are those of the source. Unless noted, calls follow the shape of the full dose curve.

Key:
[1] = AP1 Signaling Pathway (AID 357; active = well fitted curve in either direction with a large enough effect, not every such curve was filed as active;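 also: ME-180 reporter cells stimulated with EGF at its EC50 level; % is scaled to controls: 0 for no effect and ±100 for the full control effect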); conditions: ME-180 (cervical carcinoma) AP-1-bla reporter, EGF-induced, beta-lactamase ratio, 5 h; series mostly up to 17.2 µM
Outline: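 Beta-lactamase reporter under AP-1 response element, ME-180 background. Stimulus: EC50 EGF. Compound exposure 5 h, 37 °C. Detection: CCF4, 2.5 h RT, 460/530 nm. Values: AC50 from titration.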

[2] = NFAT Signaling Pathway (AID 444; active = well fitted curve in either direction with a large enough effect, not every such curve was filed as active;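 also: carbachol stimulus at about its EC50 of 1 µM final; % is scaled to controls: 0 for no effect and ±100 for the full control effect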); conditions: Jurkat NFAT-bla M1, carbachol, beta-lactamase ratio, 5 h; at 17.2 µM (top of the series) unless noted
Outline: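 Jurkat cells with NFAT-driven β-lactamase reporter and co-expressed M1 receptor, stimulated with carbachol (final 1 uM, ~EC50), compound titration, 5 h at 37 °C. CCF4 loaded 1 h at RT; 460/530 nm ratio gave %activity and AC50.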

[3] = Cell Viability - BJ (AID 421); conditions: BJ fibroblast viability, qHTS;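 also: potency is read from the fitted curve at half-maximal effect; cells exposed to compound for 40 hours at 37 °C before readout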
Outline: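 Normal human BJ foreskin fibroblasts, 1500/well in complete medium, treated 40 hr at 37 °C. Cellular ATP by CellTiter-Glo luminescence; normalized to DMSO and 100 uM tamoxifen, AC50 from Hill fit.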

[4] = Cell Viability - Jurkat (AID 426;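 active = dose-dependent loss of cell ATP signal giving a full or clear fitted curve, ranked by lower potency value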; also: potency is read from the fitted curve at half-maximal effect); conditions: qHTS
Outline: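 Jurkat (clone E6-1, human T-cell leukemia) cells, 5000/well in complete medium, were exposed to compound for 40 hr at 37 °C. Viability was read as intracellular ATP by CellTiter-Glo luminescence; AC50 came from Hill fits of concentration-response data.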

[5] = Cell Viability - Hek293 (AID 427;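 active = compounds whose dose-response curve shows a full or clear partial loss of cell viability, called from curve shape rather than a numeric limit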;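 also: potency is read from the fitted curve at half-maximal effect; cells exposed to compound for 40 hours at 37 °C before reading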); conditions: qHTS
Outline: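 HEK293 cells in complete medium were exposed to compound for 40 hr at 37 °C, then cellular ATP was read by CellTiter-Glo luminescence. Data were normalized to DMSO (basal) and 100 uM tamoxifen (100% inhibition), and AC50 came from Hill fits.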

[6] = Cell Viability - HepG2 (AID 433); conditions: qHTS;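 also: potency is read from the fitted curve at half-maximal effect; potency for ATP loss meaning cytotoxicity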
Outline: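 HepG2 cells, 1500 per well, treated 40 hr at 37 °C in complete medium; viability from intracellular ATP by CellTiter-Glo luminescence. Normalized to DMSO and 100 uM tamoxifen; AC50 from Hill fit of qHTS concentration-response.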

[7] = Cell Viability - MRC5 (AID 434); conditions: MRC5 lung fibroblast viability, qHTS;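 also: potency is read from the fitted curve at half-maximal effect; potency reflects cytotoxicity seen as loss of intracellular ATP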
Outline: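 MRC5 normal human lung fibroblasts, 1500 cells/well, exposed to compound for 40 hr at 37 C. Cellular ATP was read by CellTiter-Glo luminescence; data normalized to DMSO and 100 uM tamoxifen, with AC50 from Hill fits.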

[8] = Cell Viability - SK-N-SH (AID 435); conditions: SK-N-SH neuroblastoma cell viability qHTS;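 also: potency is read from the fitted curve at half-maximal effect; compound exposure lasted 40 h at 37 °C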
Outline: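 SK-N-SH neuroblastoma cells (1500/well) treated 40 h at 37 °C in complete medium; viability read as cellular ATP by CellTiter-Glo luminescence. Normalized to DMSO and 100 uM tamoxifen; AC50 from Hill fits of qHTS concentration-response.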

CN(CCO)CC(O)Cn1cnc2c1c(=O)n(C)c(=O)n2C (stereo not drawn) (tested in a mixture with another compound)
inactive: outcome [1] | activity change, negative = inhibition [2] -24.9%

CC(C)O
inactive: Potency [3] > 92 µM | Potency [4] > 92 µM | Potency [5] > 92 µM | Potency [6] > 92 µM | Potency [7] > 92 µM | Potency [8] > 92 µM

O=P(O)(O)O
inactive: Potency [3] > 92 µM | Potency [4] > 92 µM | Potency [5] > 92 µM | Potency [6] > 92 µM | Potency [7] > 92 µM | Potency [8] > 92 µM

C/C=C/C=C/C(=O)O
inactive: Potency [3] > 92 µM | Potency [4] > 92 µM | Potency [5] > 92 µM | Potency [6] > 92 µM | Potency [7] > 92 µM | Potency [8] > 92 µM

O=c1n(CC2CO2)c(=O)n(CC2CO2)c(=O)n1CC1CO1 (stereo not drawn)
active: Potency [3] 30.6 µM | Potency [4] 14.7 µM | Potency [7] 51.4 µM

C[C@H](CCC(=O)O)[C@H]1CC[C@H]2[C@@H]3[C@H](O)C[C@@H]4C[C@H](O)CC[C@]4(C)[C@H]3C[C@H](O)[C@]12C
inactive: Potency [3] > 92 µM | Potency [4] > 92 µM | Potency [5] > 92 µM | Potency [6] > 92 µM | Potency [7] > 92 µM | Potency [8] > 92 µM

C[C@H]1O[C@@H](O[C@H]2[C@@H](O)C[C@H](O[C@H]3[C@@H](O)C[C@H](O[C@H]4CC[C@@]5(C)[C@H](CC[C@@H]6[C@@H]5C[C@@H](O)[C@]5(C)[C@@H](C7=CC(=O)OC7)CC[C@]65O)C4)O[C@@H]3C)O[C@@H]2C)C[C@H](O)[C@@H]1O
active: Potency [3] 0.00125 µM | Potency [4] 0.00438 µM | Potency [5] 0.0128 µM | Potency [6] 0.0159 µM | Potency [8] 0.0073 µM
inactive: Potency [7] > 92 µM

OB(O)O
inactive: Potency [3] > 92 µM | Potency [4] > 92 µM | Potency [5] > 92 µM | Potency [6] > 92 µM | Potency [7] > 92 µM | Potency [8] > 92 µM

CO/N=C(/C(=O)N[C@@H]1C(=O)N2C(C(=O)O)=C(COC(N)=O)CS[C@H]12)c1ccco1
inactive: Potency [3] > 92 µM | Potency [4] > 92 µM | Potency [5] > 92 µM | Potency [6] > 92 µM | Potency [7] > 92 µM | Potency [8] > 92 µM

ClC(Cl)Cl
inactive: Potency [3] > 92 µM | Potency [4] > 92 µM | Potency [5] > 92 µM | Potency [6] > 92 µM | Potency [7] > 92 µM | Potency [8] > 92 µM

CC(C)(C)CC(C)(C)c1ccc(OCCO)cc1
inactive: Potency [3] > 92 µM | Potency [4] > 92 µM | Potency [7] > 92 µM | Potency [8] > 92 µM

Nc1ccc(N=Nc2ccccc2)c(N)n1
inactive: Potency [3] > 92 µM | Potency [5] > 92 µM | Potency [6] > 92 µM | Potency [7] > 92 µM | Potency [8] > 92 µM | activity change, negative = inhibition [2] -10%

NCCN
inactive: Potency [3] > 92 µM | Potency [4] > 92 µM | Potency [5] > 92 µM | Potency [6] > 92 µM | Potency [7] > 92 µM | Potency [8] > 92 µM

O.O.O.O.O.O.O.O=S(=O)([O-])[O-].[Co+2]
inactive: Potency [3] > 92 µM | Potency [5] > 92 µM | Potency [6] > 92 µM | Potency [7] > 92 µM | Potency [8] > 92 µM

COC(=O)c1ccccc1O
inactive: Potency [3] > 92 µM | Potency [4] > 92 µM | Potency [5] > 92 µM | Potency [6] > 92 µM | Potency [7] > 92 µM | Potency [8] > 92 µM

CC1=CC(=O)NS(=O)(=O)O1
inactive: Potency [3] > 92 µM | Potency [4] > 92 µM | Potency [5] > 92 µM | Potency [6] > 92 µM | Potency [7] > 92 µM | Potency [8] > 92 µM

OCc1ccccc1
inactive: Potency [3] > 92 µM | Potency [4] > 92 µM | Potency [5] > 92 µM | Potency [6] > 92 µM | Potency [7] > 92 µM | Potency [8] > 92 µM

Nc1ncnc2c1ncn2[C@H]1CC[C@@H](CO)O1
inactive: Potency [3] > 92 µM | Potency [4] > 92 µM | Potency [5] > 92 µM | Potency [6] > 92 µM | Potency [7] > 92 µM | Potency [8] > 92 µM

CC/C=C\C/C=C\C/C=C\CCCCCCCC(=O)O
inactive: Potency [3] > 92 µM | Potency [5] > 92 µM | Potency [6] > 92 µM | Potency [7] > 92 µM | Potency [8] > 92 µM
